Bioassay records as filed in PubChem BioAssay.
ANO1 activ – activators or potentiators of mouse TMEM16A chloride channel; 340,000 tested, 0.3% active; HEK293 TMEM16A/YFP-H148Q/I152L, iodide quench fluorescence; active compounds read low; B-score at 10 µM; Q8BHY3; AID 623877;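 active means fluorescence-ratio B-score plate-corrected deviation score at least 3 library SD below zero, with starting fluorescence score within 5 deviations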;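 further: channel opened by trigger with iodide after compound preincubation; score built on the fluorescence ratio of max minus min over baseline; more negative score means more quench and so TMEM16A activation or potentiation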
TLR9-MyD88 inh – TLR9-MyD88 interaction inhibition; 340,000 tested, 0.21% active; AID 504734; inhibition, % at 4.98 µM; CHO BLA complementation TLR9-MyD88, CCF4 FRET ratio;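 active means inhibition above the mean over all tested compounds plus 3 SD, cut at about 21% in these data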
GRK2 aptamer HTS – blocks RNA aptamer binding to human GRK2; P25098; bead flow cytometry, FAM-aptamer displacement from GRK2; inhibition of aptamer binding, % at 10 µM; 330,000 tested, 0.59% active;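 active means inhibition of aptamer binding above 40%, roughly 3 SD of noise, on plates passing a quality check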;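 further: median bead fluorescence of bound FAM aptamer so fluorescent compounds give negative values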
TLR4-MyD88 BLA – blocks binding of human TLR4 to MyD88; HeLa CL3-4 TLR4/MyD88 BLA complementation, FRET ratio; inhibition, % at 8.4 µM; 200,000 tested, 0.18% active; AID 861; in the data active means inhibition above about 25%
NOD2-RIPK2 inh – inhibitors of human NOD2-RIPK2 interaction. inhibition, % at 4.98 µM. AID 624267. 360,000 tested, 0.38% active. CHO BLA complementation NOD2-RIPK2, CCF4 ratio; in the data active means inhibition above about 21%
ANO1 block – blocks the mouse calcium-activated chloride channel TMEM16A; AID 588511; HEK293 TMEM16A/YFP iodide influx fluorescence, ionomycin; Q8BHY3; normalized B-score (activity score, 25-100; higher = stronger inhibition) at 10 µM; 310,000 tested, 1.2% active;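 active means ratio plate-corrected score three or more library SD toward inhibition, starting fluorescence score within five deviations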;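 further: score derived from kinetic fluorescence span divided by baseline fluorescence per well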
Hits are given with their value; i = inactive; nt = not tested or not shown. In the library only some 2.2% were active in any assay of this set; here they are far more common.

SMILES	ANO1 activ	TLR9-MyD88 inh	GRK2 aptamer HTS	TLR4-MyD88 BLA	NOD2-RIPK2 inh	ANO1 block
Cn1nnc2cc(C(=O)N3CCC(c4ccccc4)C3)ccc21 (stereo unspecified)	i	i	i	i	i	i
O=C(Nc1cc(-c2ccccc2)sc1C(=O)O)c1cccc(F)c1	i	i	i	nt	i	100
CCCN(CCC)CCNC(=O)C1CCN(Cc2nc(-c3ccc(Cl)cc3)oc2C)CC1	i	i	96	i	i	i
CC1CC(C)CN(C(=O)C(C)N2CCN(S(=O)(=O)c3cccs3)CC2)C1 (stereo unspecified)	i	i	i	nt	i	nt
CC(C)(C)c1cc(NS(=O)(=O)c2ccc(Br)s2)no1	i	i	i	nt	i	i
CCC1(c2ccc(F)cc2)NC(=O)N(CC(=O)NCC(=O)Nc2cccc(C)c2C)C1=O (stereo unspecified)	i	i	i	nt	i	25
CCN(CCCNC(=O)CCc1nc(-c2ccc(OC)cc2)no1)c1cccc(C)c1	i	i	i	i	i	100
CCC(=O)N[C@@H]1C=C[C@@H](CC(=O)NCc2ccccc2F)O[C@@H]1CO	nt	nt	nt	nt	i	nt
O=C(O)c1cnc(-c2ccccc2)nc1Sc1cccc(Cl)c1	i	i	i	i	i	i
CC(=O)Nc1cccc(-c2csc(Nc3cc(C)ccn3)n2)c1	i	i	i	i	i	25
CC(C)Cc1ccc(-c2cc3nc(NCCc4ccc(S(N)(=O)=O)cc4)ccn3n2)cc1	nt	nt	nt	nt	i	nt
Clc1ccc(COc2cccc(CNCc3ccncc3)c2)cc1	i	i	i	i	i	100
CCCCc1ccc(/C(C)=N/Nc2cc(N3CCOCC3)nc(C)n2)cc1	i	i	i	nt	i	i
CCOC(=O)C1=C(Cc2ccc(F)cc2)C(=O)c2ccccc2C1=O	i	i	i	i	30	i
C=C(C)C(=O)Nc1cccc(C2=NOC3(C2)C[C@H](C(N)=O)N(C(=O)COc2ccc(Cl)cc2)C3)c1 (stereo partly specified)	i	i	97	nt	i	i
CCN(CC)S(=O)(=O)c1cc(NC(=O)CNc2cccc(S(=O)(=O)N3CCCC3)c2)ccc1C	i	i	i	nt	i	100
O=C(c1ccc2c(=O)n(CCc3ccccc3)c(=O)[nH]c2c1)N1CCN(c2ccc(F)cc2)CC1	i	i	i	nt	i	i
CCc1nc2c(OCCC3CCCCC3)cccn2c1N(C)C(=O)c1ccc(OC)cc1	nt	nt	nt	nt	i	nt
CN(CC(=O)NCc1ccc(F)cc1)CC(=O)Nc1ccc(Cl)c(C(F)(F)F)c1	i	i	i	nt	i	100
CCCCn1c(NC(=O)c2ccc(F)cc2)c(C#N)c2nc3ccccc3nc21	nt	nt	i	nt	nt	100
O=C(Nc1nc2n(n1)C(c1ccccc1)C=C(c1ccccc1)N2)c1ccco1 (stereo unspecified)	i	i	i	i	i	i
CCOc1ccc(C(=S)NC2CCCCC2)cc1OCC	-6.5	i	i	nt	i	i
C=CCC[C@@H](Cc1ccc(F)cc1)C(=O)OC[C@H](C)NC(=O)[C@@H](CC=C)CC(=O)N[C@@H](CO)Cc1ccccc1	i	i	83	nt	i	nt
Cc1cc(Oc2ccc(=O)n(C)n2)nc(SCCOc2ccccc2)n1	i	i	i	nt	i	i
CCOc1c(OC(C)=O)ccc(/C=C2\N=C(SCC)SC2=O)c1[N+](=O)[O-]	i	i	100.0	i	i	100
SMILES	ANO1 activ	TLR9-MyD88 inh	GRK2 aptamer HTS	TLR4-MyD88 BLA	NOD2-RIPK2 inh	ANO1 block
COc1ccc2nc(-c3ccccc3)nc(SC)c2c1	i	i	nt	nt	i	nt
O=C(CN1C(=O)c2cccnc2Oc2ccc(Cl)cc21)NCCCc1ccccc1	i	i	i	nt	i	i
COc1ccc(C2CC(=O)C(C(c3ccc(O)cc3)C3C(=O)CC(c4ccc(OC)cc4)CC3=O)C(=O)C2)cc1 (stereo unspecified)	nt	nt	52	nt	nt	i
O=C(NCc1ccccc1)c1cccc(COc2cc(Cl)ccc2Cl)c1	i	i	i	i	i	i
CCOc1ccc(-c2n[nH]c(C)c2Oc2ccccc2OC)c(O)c1	i	i	i	i	i	i
CCCN(CCC)CCCNC(=O)CC(C(=O)N1CCc2ccccc21)n1ccnc1 (stereo unspecified)	i	i	i	i	i	25
CO/N=C/c1ccc(N2CCN(C(=O)c3ccc(Cl)cc3Cl)CC2)c([N+](=O)[O-])c1	i	i	i	i	i	100
CCN(C)C1CN(Cc2cn(Cc3cccc(C(F)(F)F)c3)nn2)S(=O)(=O)C1 (stereo unspecified)	nt	nt	nt	nt	i	nt
COc1ccc(S(=O)(=O)Nc2ccc3c(c2)n(C)c(=O)n3C)cc1C	i	i	i	nt	i	i
Cc1ccc(N(CCC(=O)O)S(=O)(=O)c2ccccc2)cc1	i	i	i	i	i	i
CC(C)Cn1c(SCC(=O)NC(=O)NC2CCCC2)nc2ccccc21	i	i	i	i	i	25
Cc1nc2c(C(=O)NCCC(C)C)c[nH]n2c(=O)c1Cc1ccccc1F	i	i	i	i	i	100
CNC(=O)CSc1nc2nn(-c3ccccc3)c(=O)c-2c2n1CCCCC2	i	i	i	i	i	i
CCC1(c2ccc(F)cc2)NC(=O)N(CC(=O)Nc2cc(C)on2)C1=O (stereo unspecified)	-39	i	i	nt	i	nt
NC(=O)c1ccsc1NC(=O)c1ccc([N+](=O)[O-])o1	i	i	i	nt	i	nt
COc1ccc(S(=O)(=O)N(C)C[C@H]2OCc3cn(nn3)CCCC(=O)N([C@@H](C)CO)C[C@@H]2C)cc1	nt	nt	nt	nt	i	nt
CCCCc1nc(N2CCOCC2)c(C#N)c2c1CCCC2	i	i	i	i	i	i
CCCCCc1ccc(OCCCC[n+]2ccc(C)cc2)c(CCCCC)c1	i	i	i	i	i	100
CCN(CC)S(=O)(=O)c1ccc(Cl)c(NC(=O)COC(=O)/C=C/c2ccc(O)c(OC)c2)c1	i	i	100	i	i	i
C/C(=N\NC(=O)c1ccc(Br)cc1)C1C(=O)c2ccccc2C1=O	i	i	i	i	i	100
CCCCCc1ccc(OCCCC[n+]2cccc(C)c2)c(CCCCC)c1	i	i	i	i	i	100
Cc1ccc(C(=O)N/C(=C\c2ccc(-c3ccc(Br)cc3)o2)C(=O)NCCCN(C)C)cc1	-8.2	i	i	i	i	i
CC(C)Cn1c(CN2CCCCC2C)nc2c1c(=O)n(C)c(=O)n2C (stereo unspecified)	-8.2	i	i	i	i	i
Cc1cc(C)c(C)c(OCCCN(C)C)c1	i	i	i	i	i	i
O=C(Cn1nc(C(=O)O)c2ccccc2c1=O)Nc1cccc(S(=O)(=O)N2CCCCCC2)c1	i	i	i	nt	i	nt
NS(=O)(=O)c1ccc(-c2cccc(/C=C3\SC(=O)NC3=O)c2)cc1	-4.9	i	i	nt	i	i
CCCCCCCCN1C(=O)[C@H](CC(=O)NCCc2ccccc2OC)C[C@@]2(C(=O)OC)CC(C)(C)CC=C12	nt	nt	nt	nt	i	nt
